The panel holds about 83,000 compounds, 20% with a hit somewhere; the sample as a whole holds those more often.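 Interpretation: 100, growth as untreated; towards 0, rising growth inhibition; 0, no net growth; 0 to -100, cell death. Compounds scoring below 10 were considered active.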 Unmarked numbers belong to inactive results. Calls of active or inactive are those of the source.

The test has as its system HL-60(TB) leukemia. Kind of test: NCI-60 one-dose screen, 48 h (100 = growth as untreated, 0 = no growth, -100 = all killed). To be noted: 10 µM unless noted.
Regarding `O=[N+]([O-])c1ccc(NC(=S)NNC(=S)Nc2ccc(Br)cc2)cc1`, the growth was 93.1%.

Regarding `CN(C)CCCNc1c2ccc(Cl)cc2nc2c1oc1ccccc12`, the growth is -1.28% (active).

With `Nc1c(C(=O)Nc2ccc(C(F)(F)F)cc2)sc2nc(-c3cnccn3)cc(-c3cccs3)c12`, the growth is 51.9%.

Take `CC1=NC2=NC(=O)/C(=C3/N=C(C)C=C(c4ccccc4)N3N)NN2C(c2ccccc2)=C1`: the growth is 113%.

`C#C[C@]1(O)CC[C@H]2[C@@H]3CC=C4c5sc(Nc6nc(C)cc(OC)n6)nc5CC[C@]4(C)[C@H]3CC[C@@]21C`: the growth was 12.1%.

For the compound `CC1(C)CC[C@]23CC[C@]4(C)[C@H](CC[C@@H]5[C@@]6(C)CC[C@H](NCO)C(C)(C)[C@@H]6CC[C@]54C)[C@H]2[C@H]1OC3`, the growth was 4.17% (active).

Turning to `Cc1nn(-c2ccccc2)c2ncnc(N/N=C/c3cccc(O)c3)c12`, the growth is 35.3%.

For the compound `N#Cc1nc(-c2ccccc2)oc1S(=O)(=O)N1CCN(CCc2ccccn2)CC1`, the growth was 5.71% (active).

In the case of `CC1CCN(CC(=O)Nn2c(COc3ccccc3)nc3ccccc3c2=O)CC1`, the growth is 80.3%.

As to `CC/C(=C/c1cc(OC)ccc1O)c1ccc2cc(OC)ccc2[o+]1`, the growth was 6.9% (active).

As for `O=C1C2=C(C(=O)c3c(O)cccc31)C(c1ccco1)c1sc(=O)[nH]c1S2` (centres undefined), the growth was -17.6% (active).

In the case of `C#C[C@]1(O)CC[C@H]2[C@@H]3CC=C4c5sc(Nc6cc(C)cc(C)c6)nc5CC[C@]4(C)[C@H]3CC[C@@]21C`, the growth was -2.89% (active).

Take `CC(C)(C)OC(=O)NCc1ccc(CNc2c([N+](=O)[O-])cnc3ccccc23)cc1`: the growth was 49.1%.

For `N#C/C(=C\c1ccc(Cl)cc1Cl)C(N)=O`, the growth was 90.9%.

For `O=c1[nH][nH]c(-c2ccc(F)cc2)c1-c1nc2ccccc2s1`, the growth was 103%.

For `COc1cc(/C=C2\C(=O)Nc3cc(Cl)ccc32)ccc1OCc1ccc(F)cc1`, the growth is 120%.

As to `CN1CCN(c2ccc(Nc3nc(NCCCNS(=O)(=O)c4ccccc4)c4sccc4n3)cc2)CC1`, the growth was -32.9% (active).

With `COc1ccc(-c2ccc3c4c(cccc24)C(=O)N(N2C(=O)c4cccc5cccc(c45)C2=O)C3=O)cc1`, the growth is 103%.

Turning to `COc1ccc(-c2cc(-c3ccc(Cl)cc3)nc3nc(N)nn23)cc1`, the growth was 72.2%.

For `CCOC(=O)c1cccc(NC2=C(Cl)C(=O)c3nc(C)ccc3C2=O)c1`, the growth is 42%.

`CC(=O)NC(C)(C)C(=O)N1CCC[C@H]1C(=O)NC(C)(C)C(=O)N[C@@H](C)C(=O)NC(C)(C)C(=O)N[C@@H](C)C(=O)N[C@@H](CCC(N)=O)C(=O)NC(C)(C)C(=O)N[C@H](C(=O)NC(C)(C)C(=O)NCC(=O)N[C@@H](CC(C)C)C(=O)NC(C)(C)C(=O)N1CCC[C@H]1C(=O)N[C@H](C(=O)NC(C)(C)C(=O)NC(C)(C)C(=O)N[C@@H](CCC(N)=O)C(=O)N[C@@H](CCC(N)=O)C(=O)N[C@H](CO)Cc1ccccc1)C(C)C)C(C)C`: the growth was 95.6% [4.25 µM].

On to `C#CCOc1ccccc1C(Nc1ccccc1)c1nnnn1C1CCCCC1` (centres undefined), for which the growth was 91.6%.

Regarding `O=[N+]([O-])c1ccc(O)c2ncccc12`, the growth was -5.62% (active).

For `O=C1NC(=C(Cl)Cl)/C(=N/S(=O)(=O)N2CCCCC2CC2(C(F)(F)F)N=N2)N1` (centres undefined), the growth was 1.49% (active).

In the case of `COc1ccc(/C=N\NC(=O)c2cnn(CC(O)c3ccccc3)c2N)cc1OCc1ccc(Cl)cc1` (centres undefined), the growth is 99.7%.

As for `O=S(=O)(Nc1ccc(I)cc1Cl)c1ccc(-c2cnc(C3CC3)o2)cc1`, the growth is 9.69% (active).

For the compound `NCCNC(=O)c1cccc(COc2ccccc2NC(=O)c2cc(Br)c(Br)[nH]2)c1`, the growth is 69.5%.

For the compound `NC(=S)n1c(=O)n(-c2cccc(C(F)(F)F)c2)c(=O)c2cc(-c3ccc(F)cc3F)ccc21`, the growth was -46.8% (active).

For the compound `Oc1ccc(CSc2nnc(-c3cnccn3)n2-c2ccccc2)c2cccnc12`, the growth is 14.4%.

As for `CNCc1cccc2c1OCCCCCCC(C)(O)CC(C)(C)S(=O)(=O)c1ccc(cc1)-c1cnc(N)c(n1)C(=O)N2` (centres undefined), the growth is -44.1% (active).

For the compound `Cc1[nH]c(C(=O)Nc2ccc(C(N)=O)cc2N2CCOC(C)C2)c(Cl)c1Cl` (centres undefined), the growth is 98.1%.

With `COC[C@]12CC[C@@H](C)[C@H](C)[C@H]1C1=CC[C@@H]3[C@@]4(C)CCCNC(C)(C)[C@@H]4CC[C@@]3(C)[C@]1(C)CC2`, the growth is -47.1% (active).

For `Nc1nc(-c2cccc([N+](=O)[O-])c2)c(N=Nc2ccccc2[N+](=O)[O-])s1`, the growth is 96.5%.

Turning to `CN(C)CCCNc1c2ccccc2nc2c1oc1ccc(Cl)cc12`, the growth was -1.29% (active).

As to `CC1=C(SCC(=O)OCCCCCC(C)C)C(=O)c2ccccc2C1=O`, the growth was 86.8%.

With `CCCn1cnc2c(c1=N)C(c1ccc(OC)cc1)c1sc3c(CC)cccc3c1O2` (centres undefined), the growth is -12.9% (active).

On to `CN(C)c1ccc(-c2c(NC(C)(C)C)nc3c(OCCc4ccccc4)cccn23)cc1`, for which the growth is -32.7% (active).

Consider `N#Cc1c(-c2cccs2)cc(-c2cnccn2)nc1SCC(=O)c1ccc(F)cc1`, for which the growth was 131%.

Regarding `Cn1cc(-c2cc(N)n3nc(-c4cn(C)c5ccc(Br)cc45)cc3n2)c2cc(Br)ccc21`, the growth was 26.7%.

The values are drawn from PubChem BioAssay (NCI).
